# Test results as given in PubChem BioAssay (NCI).
# Where “and” joins values, the source holds several entries; their conditions need not be identical. Equal values may be shown once. This is part of a sample that, as a whole, favours compounds with a hit. Of some 79,000 tested, about 15% had one in any assay. Values without a mark were called inactive. Calls of active or inactive are those of the source. Cut-off read from the data, not from the text of the source: active = growth inhibition above about 70%; inactive = the rest.
# How the values were obtained:
# [1] = NCI Yeast Anticancer Drug Screen. Data for the rad50 strain (AID 155);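 note: 0% = growth of vehicle-only cultures of the same strain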; details: S. cerevisiae rad50 strain growth inhibition, hits give high values
# How it was run: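 Yeast carrying a defined DNA repair defect were exposed to test compounds, and growth was compared with vehicle-treated controls to give percent inhibition.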
# [2] = NCI Yeast Anticancer Drug Screen. Data for the mec2-1 strain (AID 157); details: S. cerevisiae mec2-1 strain, hits give high values
# How it was run: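 Mutant yeast (mec2-1) grown with compound; growth inhibition relative to vehicle control reported.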
# [3] = NCI Yeast Anticancer Drug Screen. Data for the sgs1 mgt1 strain (AID 161);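 note: 0% = growth of cultures given vehicle only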; details: S. cerevisiae sgs1 mgt1 strain, hits give high values
# How it was run: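 Growth of a repair-deficient yeast mutant was monitored after compound treatment and expressed as inhibition relative to vehicle-treated cultures.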
# [4] = NCI Yeast Anticancer Drug Screen. Data for the cln2 rad14 strain (AID 165);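 note: 0% = growth equal to vehicle treated cultures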; details: S. cerevisiae cln2 rad14 strain, hits give high values
# How it was run: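 Readout is yeast growth inhibition versus vehicle-treated controls, using a strain with cln2 and rad14 alterations exposed to compound.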
# [5] = NCI Yeast Anticancer Drug Screen. Data for the bub3 strain (AID 167); details: S. cerevisiae bub3 mutant strain, hits give high values
# How it was run: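 Compounds were applied to a genetically altered yeast strain carrying a cell-cycle control defect. Growth inhibition was scored against vehicle-treated controls.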
# [6] = NCI Yeast Anticancer Drug Screen. Data for the mlh1 rad18 strain (AID 175); details: S. cerevisiae mlh1 rad18 strain growth inhibition, hits give high values
# How it was run: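 Genetically defined yeast (DNA repair-deficient) exposed to compounds; growth inhibition determined relative to vehicle.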
# [7] = at 5.0 µM (retest, dose inferred, filed as 0.5)
# [8] = at 50.0 µM (retest, dose inferred, filed as 5.0)
Compound,"growth inhibition [1, 7]","growth inhibition [1, 8]","growth inhibition [2, 7]","growth inhibition [2, 8]","growth inhibition [3, 7]","growth inhibition [3, 8]","growth inhibition [4, 7]","growth inhibition [4, 8]","growth inhibition [5, 7]","growth inhibition [5, 8]","growth inhibition [6, 7]","growth inhibition [6, 8]",growth inhibition ([1]; at 50.0 µM),growth inhibition ([2]; at 50.0 µM),growth inhibition ([3]; at 50.0 µM),growth inhibition ([4]; at 50.0 µM),growth inhibition ([5]; at 50.0 µM),growth inhibition ([6]; at 50.0 µM)
OCCNC(c1ccc(Cl)cc1)C(O)c1ccc(Cl)cc1 (stereo not given),5%,62%,-3%,13%,0%,77% (active),11%,8%,6%,55%,-4%,59%,,,,,,
CN(C)CC1CC(=O)C(CN(C)C)CC1=O (stereo not given),,,,,,,,,,,,,7.35% and -5.3%,1.85% and -5.7%,-10.1% and -21.7%,4% and -37.1%,-7.45% and -15.6%,18.6% and -8.8%
Clc1ccc(-n2ncc3c(Cl)nc(Cl)nc32)cc1,98% (active),99% (active),99% (active),99% (active),100% (active),99% (active),97% (active),98% (active),99% (active),99% (active),99% (active),99% (active),,,,,,
CN(C)c1cc(N)c(Cc2c(N)cc(N(C)C)cc2Cl)c(Cl)c1,5%,97% (active),-2%,97% (active),-4%,98% (active),,,6%,97% (active),1%,97% (active),,,,,,
CCCCC(=O)c1ccc([N+](=O)[O-])o1,39%,98% (active),19%,99% (active),26%,100% (active),18%,99% (active),45%,100% (active),36%,99% (active),,,,,,
C=CC/C(=N\OS(=O)(=O)O)SC1OC(CO)C(O)C(O)C1O (stereo not given),,,,,,,,,,,,,2.2% and 4.75%,-30.6% and -21.5%,-0.75% and -20.6%,13.4% and 7.4%,-14% and -30.2%,-14.9% and -10.7%
O=[N+]([O-])C(CO)(CO)CO,,,,,,,,,,,,,-11.3% and 11.1%,-6.25% and 1.95%,-6% and 6.85%,-22.4% and 3.45%,-2.55% and 2.6%,-7.2% and 2.65%
O=C(O)/C=C\C(=O)NNc1ccccc1,12%,96% (active),-2%,95% (active),5%,98% (active),10%,82% (active),14%,99% (active),-7%,94% (active),,,,,,
NCCN1C(=O)CNC1=S,-23%,30%,-1%,-4%,3%,3%,0%,-3%,-1%,-5%,10%,17%,,,,,,
CCCCC(CC)CNC(=O)/C=C\C(=O)O (stereo not given),15%,85% (active),11%,67%,10%,96% (active),-3%,60%,6%,83% (active),15%,91% (active),,,,,,
S=c1sc2ccccc2n1CCNc1ccccc1,8%,90% (active),-3%,73% (active),4%,98% (active),7%,25%,6%,92% (active),-10%,64%,,,,,,
CCCCCCCCCC(=O)CCCCCCCCC,48%,7%,30%,8%,44%,14%,22%,11%,92% (active),38%,32%,35%,,,,,,
Oc1ccc[n+](Cc2ccccc2)c1,,,,,,,,,,,,,-7.85% and -26.4%,-24.1% and -43.9%,-47.3% and -12.4%,7.35% and 24.6%,-49.5% and -22.8%,-21.8% and -11.4%
COC(=O)C(C)NC(=O)c1c2nc3c(C(=O)NC(C)C(=O)OC)ccc(C)c3oc-2c(C)c(=O)c1N (stereo not given),,,,,,,,,,,,,2.9% and 13.8%,14.7% and -7.2%,0.1% and -14.9%,22% and 15%,7.25% and -4.65%,29.1% and -4.85%
CC(C)c1cc([N+](=O)[O-])c(O)c([N+](=O)[O-])c1,46%,92% (active),14%,75% (active),13%,78% (active),18%,76% (active),29%,89% (active),24%,91% (active),,,,,,
CCCCC(CC)CNC(=O)CI (stereo not given),11%,66%,-2%,22%,,,9%,6%,9%,76% (active),-13%,51%,,,,,,
CC1C2c3ccccc3C(c3ccccc32)C1CO (stereo not given),11%,88% (active),1%,61%,6%,77% (active),4%,71% (active),-4%,74% (active),-44%,80% (active),,,,,,
